Assay in all cases: DAPPL (digital affinity profiling via proximity ligation, sequencing); 10 mM Tris-HCl pH 7.5, 50 mM NaCl, 1 mM DTT, 4% glycerol, room temperature, 30 min; GST-TFs on glutathione beads, 16-mer random dsDNA library, 0.1% formaldehyde crosslink after washing; high values mean tight binding
The target of one experiment is T1, FEV (Homo sapiens, UniProt Q99581 1-238).
T1 sequence: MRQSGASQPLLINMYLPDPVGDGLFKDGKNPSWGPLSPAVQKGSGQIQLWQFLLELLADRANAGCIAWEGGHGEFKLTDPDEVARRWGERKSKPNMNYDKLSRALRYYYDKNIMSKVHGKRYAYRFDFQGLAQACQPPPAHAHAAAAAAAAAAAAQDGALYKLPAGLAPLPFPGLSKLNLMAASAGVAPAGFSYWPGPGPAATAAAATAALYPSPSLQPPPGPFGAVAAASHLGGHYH
The conditions noted are these: protein: recombinant; tags: N-terminal GST; dsDNA, one strand shown. In short, it runs like this: (§1)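 Beads coated with glutathione captured GST-fused human transcription factors that had been expressed in yeast, and the factors were then given DNA barcodes and pooled with a tag-only sample. The pools were incubated with 200 nmole of a random double-stranded 16-mer DNA library in Tris/NaCl/DTT/glycerol buffer for 30 min at room temperature, washed, crosslinked with 0.1% formaldehyde and proximity-ligated with BsaI/T4 ligase at 37 °C for 1 h. PCR amplification and Illumina NextSeq500 sequencing came last. Binding signal is each hexamer's read frequency for a factor divided by its frequency for the tag-only sample.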

The next experiment concerns the target ETV5 (Homo sapiens, UniProt P41161 1-510). The conditions noted are these: protein: recombinant; tags: N-terminal GST; dsDNA, one strand shown. In short, it runs like this: as §1
A further experiment has as its target HSF1 (Homo sapiens, UniProt Q00613 1-529). The conditions noted are these: protein: recombinant; tags: N-terminal GST; chain copies: 3; dsDNA, one strand shown. In short, it runs like this:
as §1

Another experiment deals with T2, SPIC (Homo sapiens, UniProt Q8N5J4 1-248).
T2 sequence: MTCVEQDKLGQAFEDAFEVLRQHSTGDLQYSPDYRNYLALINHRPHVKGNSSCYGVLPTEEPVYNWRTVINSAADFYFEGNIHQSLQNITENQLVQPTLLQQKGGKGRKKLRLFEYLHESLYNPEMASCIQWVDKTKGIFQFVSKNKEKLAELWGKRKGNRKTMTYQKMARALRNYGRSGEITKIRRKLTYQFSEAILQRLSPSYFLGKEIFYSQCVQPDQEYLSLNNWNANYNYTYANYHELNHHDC
The conditions noted are these: protein: recombinant; tags: N-terminal GST; dsDNA, one strand shown. In short, it runs like this:
as §1

The target of the next experiment is ELF4 (Homo sapiens, UniProt Q99607 1-663). The conditions noted are these: protein: recombinant; tags: N-terminal GST; dsDNA, one strand shown. In short, it runs like this:
as §1

The next experiment addresses T3, ELK4 (Homo sapiens, UniProt P28324-2 1-405).
T3 sequence: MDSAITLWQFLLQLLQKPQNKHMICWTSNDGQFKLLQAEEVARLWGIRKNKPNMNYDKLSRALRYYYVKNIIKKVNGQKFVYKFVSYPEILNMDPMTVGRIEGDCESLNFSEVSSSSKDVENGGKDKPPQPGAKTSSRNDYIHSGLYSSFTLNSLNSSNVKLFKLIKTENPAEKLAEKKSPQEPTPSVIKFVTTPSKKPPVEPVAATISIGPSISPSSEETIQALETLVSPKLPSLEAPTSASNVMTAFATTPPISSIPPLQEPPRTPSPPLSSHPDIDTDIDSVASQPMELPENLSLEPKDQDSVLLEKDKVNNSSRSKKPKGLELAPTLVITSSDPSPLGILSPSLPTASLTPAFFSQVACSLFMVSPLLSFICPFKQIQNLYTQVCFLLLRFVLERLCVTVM
The conditions noted are these: protein: recombinant; tags: N-terminal GST; dsDNA, one strand shown. In short, it runs like this: as §1

The next experiment deals with T4, ETV2 (Homo sapiens, UniProt O00321 1-342).
T4 sequence: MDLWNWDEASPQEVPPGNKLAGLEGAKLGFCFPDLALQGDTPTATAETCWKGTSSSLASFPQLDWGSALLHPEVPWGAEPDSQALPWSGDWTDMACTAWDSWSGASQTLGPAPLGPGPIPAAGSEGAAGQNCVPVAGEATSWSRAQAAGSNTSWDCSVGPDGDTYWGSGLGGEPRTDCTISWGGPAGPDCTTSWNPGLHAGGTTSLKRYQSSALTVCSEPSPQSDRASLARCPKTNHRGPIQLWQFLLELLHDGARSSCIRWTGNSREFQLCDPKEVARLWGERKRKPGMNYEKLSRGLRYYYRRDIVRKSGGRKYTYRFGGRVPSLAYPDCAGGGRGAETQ
The settings on record: protein: recombinant; tags: N-terminal GST; dsDNA, one strand shown. In short, it runs like this: as §1

In the next experiment the target is T5, ELF3 (Homo sapiens, UniProt P78545 1-371).
T5 sequence: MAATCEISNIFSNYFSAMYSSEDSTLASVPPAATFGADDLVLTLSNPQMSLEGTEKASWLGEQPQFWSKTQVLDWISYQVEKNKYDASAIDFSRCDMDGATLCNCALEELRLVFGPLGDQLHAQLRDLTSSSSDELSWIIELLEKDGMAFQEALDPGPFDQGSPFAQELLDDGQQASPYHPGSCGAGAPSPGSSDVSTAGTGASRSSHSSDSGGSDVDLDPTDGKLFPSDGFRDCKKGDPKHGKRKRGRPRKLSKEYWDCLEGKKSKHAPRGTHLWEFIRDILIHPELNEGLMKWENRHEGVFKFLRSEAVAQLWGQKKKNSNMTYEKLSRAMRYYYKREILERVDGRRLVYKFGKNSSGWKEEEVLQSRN
The settings on record: protein: recombinant; tags: N-terminal GST; dsDNA, one strand shown. In short, it runs like this: as §1

In another experiment the target is CRX (Homo sapiens, UniProt O43186 1-299). The conditions noted are these: protein: recombinant; tags: N-terminal GST; dsDNA, one strand shown. In short, it runs like this: as §1
Chain of CRX (O43186 whole entry): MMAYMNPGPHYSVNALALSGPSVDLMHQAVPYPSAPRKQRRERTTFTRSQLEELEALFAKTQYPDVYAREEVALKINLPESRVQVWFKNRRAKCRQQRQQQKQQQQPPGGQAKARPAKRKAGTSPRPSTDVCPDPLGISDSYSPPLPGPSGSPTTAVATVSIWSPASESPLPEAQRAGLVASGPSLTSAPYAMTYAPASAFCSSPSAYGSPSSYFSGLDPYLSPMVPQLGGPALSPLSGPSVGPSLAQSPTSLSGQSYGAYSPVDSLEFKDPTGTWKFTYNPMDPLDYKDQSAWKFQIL
Another experiment concerns the target ETV1 (Homo sapiens, UniProt P50549 1-477). The conditions noted are these: protein: recombinant; tags: N-terminal GST; dsDNA, one strand shown. In short, it runs like this: as §1
The target of a further experiment is T6, ERF (Homo sapiens, UniProt P50548 1-548).
T6 sequence: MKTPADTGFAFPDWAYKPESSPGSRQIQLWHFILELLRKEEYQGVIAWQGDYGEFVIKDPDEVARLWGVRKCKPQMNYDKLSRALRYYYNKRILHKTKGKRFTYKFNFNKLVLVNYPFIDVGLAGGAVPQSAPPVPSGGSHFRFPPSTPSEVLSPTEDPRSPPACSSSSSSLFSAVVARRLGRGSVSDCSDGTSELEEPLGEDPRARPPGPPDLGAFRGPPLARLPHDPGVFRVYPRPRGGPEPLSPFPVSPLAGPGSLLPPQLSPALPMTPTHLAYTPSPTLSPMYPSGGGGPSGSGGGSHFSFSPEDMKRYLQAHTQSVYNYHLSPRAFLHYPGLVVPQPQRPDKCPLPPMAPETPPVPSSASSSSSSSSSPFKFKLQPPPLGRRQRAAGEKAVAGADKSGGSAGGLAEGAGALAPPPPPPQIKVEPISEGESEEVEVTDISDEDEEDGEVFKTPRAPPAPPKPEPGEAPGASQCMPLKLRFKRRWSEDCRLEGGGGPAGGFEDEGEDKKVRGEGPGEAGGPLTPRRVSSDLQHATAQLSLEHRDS
The settings on record: protein: recombinant; tags: N-terminal GST; dsDNA, one strand shown. In short, it runs like this:
as §1

The next experiment deals with T7, ETV3L (Homo sapiens, UniProt Q6ZN32 1-361).
T7 sequence: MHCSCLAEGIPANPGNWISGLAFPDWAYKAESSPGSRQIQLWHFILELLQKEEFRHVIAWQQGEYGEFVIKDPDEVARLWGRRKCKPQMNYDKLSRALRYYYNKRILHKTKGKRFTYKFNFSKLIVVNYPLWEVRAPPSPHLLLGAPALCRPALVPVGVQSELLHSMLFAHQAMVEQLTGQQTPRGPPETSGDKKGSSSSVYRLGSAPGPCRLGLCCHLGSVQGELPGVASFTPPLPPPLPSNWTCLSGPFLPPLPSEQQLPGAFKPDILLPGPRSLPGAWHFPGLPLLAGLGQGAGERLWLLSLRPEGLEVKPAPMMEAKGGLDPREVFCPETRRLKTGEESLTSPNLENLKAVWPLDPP
The settings on record: protein: recombinant; tags: N-terminal GST; dsDNA, one strand shown. In short, it runs like this:
as §1

The next experiment has as its target T8, ETS2 (Homo sapiens, UniProt P15036 1-469).
T8 sequence: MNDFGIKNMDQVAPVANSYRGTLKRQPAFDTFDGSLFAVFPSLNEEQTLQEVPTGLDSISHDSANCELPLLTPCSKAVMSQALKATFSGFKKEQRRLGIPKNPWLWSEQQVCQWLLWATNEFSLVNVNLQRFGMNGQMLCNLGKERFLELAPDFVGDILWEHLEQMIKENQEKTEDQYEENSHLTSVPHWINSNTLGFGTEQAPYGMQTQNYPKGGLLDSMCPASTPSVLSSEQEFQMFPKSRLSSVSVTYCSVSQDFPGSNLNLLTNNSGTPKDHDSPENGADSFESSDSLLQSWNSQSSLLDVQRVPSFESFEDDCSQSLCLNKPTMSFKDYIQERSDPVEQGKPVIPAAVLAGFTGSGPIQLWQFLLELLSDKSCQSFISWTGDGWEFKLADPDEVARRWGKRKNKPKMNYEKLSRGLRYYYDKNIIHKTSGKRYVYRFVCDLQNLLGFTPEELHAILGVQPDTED
The settings on record: protein: recombinant; tags: N-terminal GST; dsDNA, one strand shown. In short, it runs like this: as §1

A further experiment addresses T9, SPDEF (Homo sapiens, UniProt O95238 1-335).
T9 sequence: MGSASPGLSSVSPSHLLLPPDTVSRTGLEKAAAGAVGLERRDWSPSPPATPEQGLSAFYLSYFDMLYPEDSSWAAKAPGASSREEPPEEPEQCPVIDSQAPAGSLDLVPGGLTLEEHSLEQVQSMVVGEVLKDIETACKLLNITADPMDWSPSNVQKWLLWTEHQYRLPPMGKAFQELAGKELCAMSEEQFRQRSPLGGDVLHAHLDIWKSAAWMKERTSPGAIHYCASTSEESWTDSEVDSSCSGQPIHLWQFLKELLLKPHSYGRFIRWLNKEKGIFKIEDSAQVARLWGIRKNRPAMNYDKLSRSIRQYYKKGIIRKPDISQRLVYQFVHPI
The conditions noted are these: protein: recombinant; tags: N-terminal GST; dsDNA, one strand shown. In short, it runs like this: as §1

A further experiment deals with T10, ETV7 (Homo sapiens, UniProt Q9Y603 1-341).
T10 sequence: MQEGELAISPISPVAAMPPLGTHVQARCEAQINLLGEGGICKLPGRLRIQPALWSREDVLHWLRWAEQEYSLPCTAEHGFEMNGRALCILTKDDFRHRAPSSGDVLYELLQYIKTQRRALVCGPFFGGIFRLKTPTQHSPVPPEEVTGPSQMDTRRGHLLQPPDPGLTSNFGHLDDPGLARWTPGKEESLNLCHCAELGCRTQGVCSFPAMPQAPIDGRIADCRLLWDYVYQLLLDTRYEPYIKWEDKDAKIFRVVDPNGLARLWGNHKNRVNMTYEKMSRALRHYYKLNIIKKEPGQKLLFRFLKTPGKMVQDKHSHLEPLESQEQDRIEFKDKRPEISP
The settings on record: protein: recombinant; tags: N-terminal GST; dsDNA, one strand shown. In short, it runs like this:
as §1

A further experiment has as its target T11, ELF5 (Homo sapiens, UniProt Q9UKW6-2 1-255).
T11 sequence: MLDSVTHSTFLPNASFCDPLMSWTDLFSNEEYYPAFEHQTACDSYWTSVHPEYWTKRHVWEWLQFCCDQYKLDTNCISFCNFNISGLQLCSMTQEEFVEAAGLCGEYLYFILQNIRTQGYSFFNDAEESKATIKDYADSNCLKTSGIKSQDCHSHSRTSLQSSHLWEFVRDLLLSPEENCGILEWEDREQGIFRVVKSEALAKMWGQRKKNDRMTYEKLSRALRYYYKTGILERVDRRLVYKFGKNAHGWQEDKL
The conditions noted are these: protein: recombinant; tags: N-terminal GST; dsDNA, one strand shown. In short, it runs like this: as §1

A further experiment deals with T12, ETV3 (Homo sapiens, UniProt P41162-2 1-143).
T12 sequence: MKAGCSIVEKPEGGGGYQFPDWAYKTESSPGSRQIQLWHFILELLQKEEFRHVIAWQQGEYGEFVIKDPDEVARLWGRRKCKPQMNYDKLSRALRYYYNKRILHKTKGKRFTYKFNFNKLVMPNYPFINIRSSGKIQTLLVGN
The settings on record: protein: recombinant; tags: N-terminal GST; dsDNA, one strand shown. In short, it runs like this: as §1

The target of the next experiment is ETV6 (Homo sapiens, UniProt P41212 1-452). The conditions noted are these: protein: recombinant; tags: N-terminal GST; dsDNA, one strand shown. In short, it runs like this: as §1
Chain of ETV6 (P41212 whole entry): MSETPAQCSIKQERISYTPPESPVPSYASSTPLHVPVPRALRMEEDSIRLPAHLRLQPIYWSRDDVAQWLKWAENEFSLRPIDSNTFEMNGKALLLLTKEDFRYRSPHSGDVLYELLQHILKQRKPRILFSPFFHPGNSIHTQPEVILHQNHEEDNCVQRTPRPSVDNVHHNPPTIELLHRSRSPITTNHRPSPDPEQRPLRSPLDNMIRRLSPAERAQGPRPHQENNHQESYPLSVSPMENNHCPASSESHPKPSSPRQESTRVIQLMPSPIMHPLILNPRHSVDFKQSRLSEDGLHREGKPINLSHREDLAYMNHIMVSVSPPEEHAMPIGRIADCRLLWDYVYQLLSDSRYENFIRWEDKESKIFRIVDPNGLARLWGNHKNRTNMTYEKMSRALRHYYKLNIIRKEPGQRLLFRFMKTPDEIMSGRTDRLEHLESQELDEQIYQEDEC

Chain of HSF1 (Q00613 whole entry): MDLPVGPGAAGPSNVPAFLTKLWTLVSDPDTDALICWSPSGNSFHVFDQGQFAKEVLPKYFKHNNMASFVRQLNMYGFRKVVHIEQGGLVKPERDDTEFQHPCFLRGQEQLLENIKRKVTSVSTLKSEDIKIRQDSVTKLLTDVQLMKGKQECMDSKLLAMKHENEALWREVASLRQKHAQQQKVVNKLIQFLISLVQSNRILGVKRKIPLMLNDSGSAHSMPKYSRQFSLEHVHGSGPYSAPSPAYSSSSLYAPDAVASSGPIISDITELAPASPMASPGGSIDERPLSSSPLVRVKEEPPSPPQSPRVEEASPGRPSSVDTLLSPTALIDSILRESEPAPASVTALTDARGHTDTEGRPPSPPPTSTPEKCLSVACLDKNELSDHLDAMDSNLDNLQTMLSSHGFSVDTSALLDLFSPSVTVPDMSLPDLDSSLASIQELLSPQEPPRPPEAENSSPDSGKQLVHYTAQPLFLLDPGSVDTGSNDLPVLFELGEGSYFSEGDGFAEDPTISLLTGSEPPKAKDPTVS
Chain of ETV5 (P41161 whole entry): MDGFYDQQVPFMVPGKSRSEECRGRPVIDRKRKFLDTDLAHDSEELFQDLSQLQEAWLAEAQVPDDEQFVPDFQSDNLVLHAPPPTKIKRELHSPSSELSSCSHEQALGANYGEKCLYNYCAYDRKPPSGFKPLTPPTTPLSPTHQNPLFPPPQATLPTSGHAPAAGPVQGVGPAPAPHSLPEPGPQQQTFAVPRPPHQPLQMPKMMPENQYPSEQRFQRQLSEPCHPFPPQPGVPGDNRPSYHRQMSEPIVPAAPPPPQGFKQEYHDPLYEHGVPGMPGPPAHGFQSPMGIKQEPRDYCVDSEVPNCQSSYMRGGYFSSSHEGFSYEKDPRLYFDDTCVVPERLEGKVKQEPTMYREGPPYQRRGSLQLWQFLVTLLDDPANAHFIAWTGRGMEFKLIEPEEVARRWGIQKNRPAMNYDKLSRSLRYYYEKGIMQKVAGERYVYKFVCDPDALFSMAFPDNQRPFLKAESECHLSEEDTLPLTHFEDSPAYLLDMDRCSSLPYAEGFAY
Chain of ELF4 (Q99607 whole entry): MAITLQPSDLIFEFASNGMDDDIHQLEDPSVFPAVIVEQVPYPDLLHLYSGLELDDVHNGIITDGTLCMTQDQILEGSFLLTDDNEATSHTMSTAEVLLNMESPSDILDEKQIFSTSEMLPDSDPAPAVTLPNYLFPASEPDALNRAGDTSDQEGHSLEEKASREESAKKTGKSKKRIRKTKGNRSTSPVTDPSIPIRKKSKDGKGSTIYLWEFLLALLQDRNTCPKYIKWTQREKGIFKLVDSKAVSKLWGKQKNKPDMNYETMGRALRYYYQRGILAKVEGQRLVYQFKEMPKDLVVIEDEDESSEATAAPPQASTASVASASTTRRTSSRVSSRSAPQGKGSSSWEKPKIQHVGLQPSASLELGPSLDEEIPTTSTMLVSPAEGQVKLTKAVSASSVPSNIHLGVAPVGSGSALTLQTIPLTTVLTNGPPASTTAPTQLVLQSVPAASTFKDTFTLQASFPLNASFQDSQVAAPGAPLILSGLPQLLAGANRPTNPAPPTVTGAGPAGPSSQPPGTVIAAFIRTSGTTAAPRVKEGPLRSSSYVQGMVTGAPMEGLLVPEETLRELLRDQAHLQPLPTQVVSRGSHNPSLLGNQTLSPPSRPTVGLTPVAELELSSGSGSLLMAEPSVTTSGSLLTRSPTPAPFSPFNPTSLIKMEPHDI
Chain of ETV1 (P50549 whole entry): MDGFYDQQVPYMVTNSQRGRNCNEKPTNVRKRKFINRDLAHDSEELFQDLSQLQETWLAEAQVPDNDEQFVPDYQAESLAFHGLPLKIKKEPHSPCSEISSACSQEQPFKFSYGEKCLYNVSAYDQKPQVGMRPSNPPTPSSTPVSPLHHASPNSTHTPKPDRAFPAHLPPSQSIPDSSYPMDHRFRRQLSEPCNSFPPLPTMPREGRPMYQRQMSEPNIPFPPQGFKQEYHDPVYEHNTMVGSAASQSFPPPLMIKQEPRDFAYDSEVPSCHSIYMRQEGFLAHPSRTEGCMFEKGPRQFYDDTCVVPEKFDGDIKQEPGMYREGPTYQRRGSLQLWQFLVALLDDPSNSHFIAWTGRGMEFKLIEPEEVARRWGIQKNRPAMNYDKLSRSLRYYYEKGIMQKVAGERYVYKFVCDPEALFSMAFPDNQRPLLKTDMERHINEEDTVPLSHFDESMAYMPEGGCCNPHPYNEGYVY

On to CCCTTC, for which the binding signal with FEV was 1.47 fold enrichment (6-mer frequency, TF over GST control); with ETV5, 1.54 fold enrichment (6-mer frequency, TF over GST control); with HSF1, 1.35 fold enrichment (6-mer frequency, TF over GST control); with SPIC it was 1.19 fold enrichment (6-mer frequency, TF over GST control); in the experiment with ELF4, 1.49 fold enrichment (6-mer frequency, TF over GST control); in the experiment with ELK4, 1.35 fold enrichment (6-mer frequency, TF over GST control). Moreover, the binding signal in the experiment with ETV2 was 1.33 fold enrichment (6-mer frequency, TF over GST control); in the experiment with ELF3, 1.46 fold enrichment (6-mer frequency, TF over GST control); with CRX, 1.05 fold enrichment (6-mer frequency, TF over GST control); with ETV1, 1.51 fold enrichment (6-mer frequency, TF over GST control); in the experiment with ERF, 1.25 fold enrichment (6-mer frequency, TF over GST control); with ETV3L it was 1.44 fold enrichment (6-mer frequency, TF over GST control). The binding signal is 1.37 fold enrichment (6-mer frequency, TF over GST control) with ETS2; 1.38 fold enrichment (6-mer frequency, TF over GST control) in the experiment with SPDEF; 1.43 fold enrichment (6-mer frequency, TF over GST control) with ETV7; 1.62 fold enrichment (6-mer frequency, TF over GST control) in the experiment with ELF5; 1.34 fold enrichment (6-mer frequency, TF over GST control) with ETV3; 1.5 fold enrichment (6-mer frequency, TF over GST control) in the experiment with ETV6.

These data come from paper PMC7862700, “An all-to-all approach to the identification of sequence-specific readers for epigenetic DNA modifications on cytosine”.
